Reference: PubChem BioAssay
Activity calls are given as the source filed them. Unless noted, the rule behind the calls is not given here.

Assays:
[1] = tested on: Wnt5a (protein binding on small-molecule microarray); assay: small molecules binding Wnt5a protein – biophysical, small-molecule microarray, 635/667 nm fluorescence, primary screen (AID 1142); settings: 635 nm fluorescence, higher = more signal;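 note: fluorescence read at 667 nm with signal to noise per printed feature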
[2] = ATP-based viability of Huh7 replicon cells – cell-based, CellTiter-Glo luminescence, basal, 48 h, cytotoxicity control for HCV replication inhibitor project, primary screen (AID 1143); settings: higher = more signal, called active from +8 up or from −8 down;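 note: Huh7 hepatoma cells carrying a hepatitis C replication reporter with no stimulus; test concentration not given here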
[3] = Pseudomonas biofilm growth suppression – PAO1 strain, BacTiter-Glo luminescence, LB-PBS, primary screen (AID 1144); settings: P. aeruginosa PAO1 biofilm, 12 h, higher = more signal
[4] = basal CRE-LacZ reporter activity in PC12 – cell-based, unstimulated, primary screen (AID 1145); settings: no forskolin, luminescence, 4.5 h, higher = more signal, called active from +8 up or from −8 down
[5] = forskolin-driven CRE-LacZ activity in PC12 – cell-based, CRE-LacZ reporter, forskolin-stimulated, primary screen (AID 1146); settings: luminescence, 4.5 h, higher = more signal, called active from +8 up or from −8 down;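 note: PC12 cells with 6xCRE LacZ reporter stimulated by forskolin 10 µM; beta-galactosidase reporter signal reflecting CREB driven transcription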
[6] = target: Streptavidin (Streptomyces avidinii) (UniProt P22629); assay: compounds binding control protein streptavidin – biophysical, small-molecule microarray, 635/667 nm fluorescence, artefact control for SMM compound annotation, primary screen (AID 1147); settings: higher = more signal;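 note: signal reflects streptavidin binding to arrayed compounds as a control protein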
Streptavidin (Streptomyces avidinii), sequence (P22629 whole entry, looked up): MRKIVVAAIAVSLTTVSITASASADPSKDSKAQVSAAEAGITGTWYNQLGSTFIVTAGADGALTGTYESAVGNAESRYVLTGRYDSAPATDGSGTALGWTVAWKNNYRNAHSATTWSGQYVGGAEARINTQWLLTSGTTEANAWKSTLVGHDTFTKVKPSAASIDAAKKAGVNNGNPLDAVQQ

[7] = probe aInhba binding on compound microarray – biochemical, small-molecule microarray, 635/667 nm fluorescence, primary screen (AID 1148); settings: higher = more signal;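 note: score merges 667nm spot fluorescence with signal-to-noise for antibody binding to printed compounds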
Torsin-1A (Homo sapiens) [8] = target: Torsin-1A (Homo sapiens) (UniProt O14656); assay: TOR1A wild-type binding on microarray – cell lysate, small-molecule microarray, lysate, 635/667 nm, primary screen (AID 1149); settings: COS7 hTOR1A-WT lysate, 635 nm fluorescence, higher = more signal
Torsin-1A (Homo sapiens), sequence (O14656 whole entry, looked up): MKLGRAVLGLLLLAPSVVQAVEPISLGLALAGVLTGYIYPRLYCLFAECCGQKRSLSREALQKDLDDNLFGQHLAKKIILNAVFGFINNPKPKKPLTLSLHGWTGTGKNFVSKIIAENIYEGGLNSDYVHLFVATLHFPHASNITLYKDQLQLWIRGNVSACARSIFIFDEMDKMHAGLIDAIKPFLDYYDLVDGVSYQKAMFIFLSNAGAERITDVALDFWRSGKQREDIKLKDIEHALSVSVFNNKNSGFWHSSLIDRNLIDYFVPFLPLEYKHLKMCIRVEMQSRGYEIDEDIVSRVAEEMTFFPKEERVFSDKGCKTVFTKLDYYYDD

Torsin-1A (Homo sapiens) [9] = target: Torsin-1A (Homo sapiens) (UniProt O14656); assay: torsin A mutant lysate binding on microarrays – cell lysate, small-molecule microarray, COS7 lysate, 635/667 nm fluorescence, primary screen (AID 1150); settings: COS7 hTOR1A mutant lysate, 635 nm fluorescence, higher = more signal;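 note: score pools 667 nm emission and signal to noise measuring lysate protein binding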
[10] = tested on: Sonic hedgehog protein (Shh); assay: Sonic hedgehog microarray binding compounds – biochemical, small-molecule microarray, 635/667 nm fluorescence, primary screen (AID 1151); settings: 635 nm fluorescence, higher = more signal;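 note: Shh protein binding to compounds spotted on small-molecule microarray slides; score combines spot fluorescence intensity with signal-to-noise across triplicate slides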

Row | Compound | composite z-score [1] | z-score [2] | z-score [3] | z-score [4] | z-score [5] | composite z-score [6] | composite z-score [7] | composite z-score (Torsin-1A (Homo sapiens) [8]) | composite z-score (Torsin-1A (Homo sapiens) [9]) | composite z-score [10]
1 | O=C1OCCC=C[C@H]2OC34C=CCN(CCN5CCOCC5)C(=O)[C@H]3N(CCCCCCO)C(=O)[C@@H]4C12 (stereo not given in full) | -0.0312 | 0.18 (inactive) | -0.134 (inactive) | 1.55 (inactive) | 0.0231 (inactive) | -0.393 | -0.179 | 0.811 | -0.839 | 0.65
2 | C[N+](C)(C)CCCC[C@@H]1NC(=O)[C@@H]2C[C@H](C(=O)NCCCCCN)[C@H](c3cccc(OCCO)c3)N2C1=O | -0.0878 | 0.288 (inactive) | -0.165 (inactive) | 0.7 (inactive) | 0.508 (inactive) | 1.19 | -0.117 | 0.345 | -0.149 | -0.125
3 | COCCOC(=O)N1C(=O)[C@@]2(c3cc(C#Cc4ccc(OC)cc4)ccc31)[C@H](c1ccc(O)cc1)N1[C@H](c3ccccc3)[C@H](c3ccccc3)OC(=O)[C@H]1[C@@H]2C(=O)NC[C@H](O)c1ccccc1 | 0.763 | -3.94 (inactive) | -0.88 (inactive) | -1.15 (inactive) | 0.7 (inactive) | 0.452 | -0.0259 | 0.105 | 1.07 | 2.05
4 | Cc1ccc(S[C@]2(C(=O)NCC(F)(F)F)CC(=O)N(C(C)C)[C@@H]2c2ccc(CO)cc2I)cc1 | 0.0446 | -1.53 (inactive) | 0.111 (inactive) | 0.118 (inactive) | 0.725 (inactive) | -0.563 | -0.128 | -0.846 | -0.474 | -0.594
5 | COc1ccc(C(=O)Nc2ccc(CN3C(=O)[C@@]4(O[C@@H](CCO)[C@H]([Si](C)(C)c5ccc(OC)cc5)[C@H]4C)c4ccccc43)cc2)cc1 | 0.146 | -8.02 (active) | 0.422 (inactive) | 3.11 (inactive) | -1.27 (inactive) | 0.225 | -0.201 | 1.05 | 0.471 | 1.96
6 | COC(=O)[C@@]1(Cc2ccc(OC)cc2)[C@H]2c3cc(C(=O)N4CCCC4)n(Cc4ccc(OC)c(OC)c4)c3C[C@H]2CN1C(=O)c1ccccc1 | 0.753 | -2.2 (inactive) | -0.139 (inactive) | 0.959 (inactive) | -0.265 (inactive) | 2.03 | 0.955 | 0.201 | 0.695 | 0.464
7 | CO[C@H]1O[C@H](CO)[C@@H](OC(=O)Nc2ccc(Br)cc2)[C@H](OC(=O)c2cc3ccccc3[nH]2)[C@H]1OC(=O)c1cc2ccccc2[nH]1 | 0.363 | -6.05 (inactive) | -2.24 (inactive) | 2.38 (inactive) | -1.15 (inactive) | 1.22 | 0.0342 | 0.154 | 0.46 | 0.819
8 | C=CCN1C(=O)[C@]2(O[C@H](CCO)[C@@H]([Si](C)(C)c3ccc(OC)cc3)[C@@H]2C)c2cc(N3CCCCC3=O)ccc21 | 0.193 | -5.37 (inactive) | 0.597 (inactive) | 3.85 (inactive) | 0.22 (inactive) | 0.802 | 0.103 | 1.1 | 0.364 | 2.24
9 | COc1ccc([Si](C)(C)[C@H]2[C@H](CCO)O[C@@]3(C(=O)N(C)c4c(Br)cc(C)cc43)[C@@H]2C)cc1 | -0.0092 | -8.05 (active) | -1 (inactive) | 15.2 (active) | -3.2 (inactive) | 0.0036 | -0.0523 | 1.15 | 0.105 | 1.29
10 | CCCCC=C[C@@H](NC(=O)Oc1cccc(C(F)(F)F)c1)c1ccccc1 | 1.61 | -3.46 (inactive) | -0.721 (inactive) | 0.201 (inactive) | 0.0897 (inactive) | 1.84 | 0.996 | 0.961 | 0.947 | -0.629
11 | COCCOC(=O)N1C(=O)[C@@]2(c3cc(C#CC4=CCCCC4)ccc31)[C@H](c1ccc(O)cc1)N1[C@H](c3ccccc3)[C@H](c3ccccc3)OC(=O)[C@H]1[C@@H]2C(N)=O | 0.824 | -1.83 (inactive) | -0.591 (inactive) | 0.0695 (inactive) | 0.124 (inactive) | 0.17 | -0.598 | 0.0873 | 0.522 | 2.07
12 | [N-]=[N+]=Nc1ccccc1[C@H]1OC(c2ccc(OCCCO)cc2)=N[C@@]1(Cc1ccccc1)C(=O)O | 0.0316 | -1.1 (inactive) | -0.0839 (inactive) | -0.0249 (inactive) | -1.38 (inactive) | 0.365 | 0.0342 | 0.395 | 0.306 | 1.07
13 | CC(C)(C)OC(=O)CC[C@@]1(C(=O)NCCN2CCOCC2)N=C(c2ccc(OCCCO)cc2)O[C@@H]1c1ccccc1N=[N+]=[N-] | 0.492 | -1.34 (inactive) | 1.45 (inactive) | 1.55 (inactive) | -0.564 (inactive) | 0.554 | 0.0614 | 1.67 | 1.43 | -0.431
14 | COc1ccc(CCNC(=O)[C@@]2(C)c3ccccc3C(=O)N(Cc3cc(F)cc(C(F)(F)F)c3)[C@H]2c2ccc(CO)cc2)cc1 | 0.126 | -4.52 (inactive) | 1.3 (inactive) | 0.001 (inactive) | -1.28 (inactive) | -0.55 | -0.0791 | -0.621 | -0.0937 | -0.0895
15 | CC(C)(C)OC(=O)CC[C@@]12N=C(c3ccc(OCCCO)cc3)O[C@@H]1c1ccccc1N(CCS(=O)(=O)c1ccccc1)C2=O | 0.251 | -3.45 (inactive) | 0.114 (inactive) | -0.389 (inactive) | -1.71 (inactive) | 0.901 | 0.0737 | -0.0101 | 0.537 | 1.27
16 | CCOC1=C2C(CN(S(=O)(=O)c3ccc(C)cc3)C2c2ccc(C)cc2)C2C(=O)N(c3ccccc3)C(=O)C2C1 (stereo not given) | -0.069 | -0.288 (inactive) | -0.382 (inactive) | -0.275 (inactive) | 0.804 (inactive) | 0.963 | 0.0906 | -0.196 | 0.115 | 0.364
17 | COCCCNC(=O)[C@@]1(Cc2ccccc2N=[N+]=[N-])N=C(c2ccc(OCCCO)cc2)O[C@H]1c1ccccc1N=[N+]=[N-] | 0.266 | -4.63 (inactive) | -0.557 (inactive) | 0.834 (inactive) | -0.803 (inactive) | 1.14 | 0.3 | 0.328 | 1.05 | -0.319
18 | COC(=O)[C@@]1(Cc2ccccc2)[C@H]2c3cc(C(=O)N4CCCC4)n(CC4CC4)c3C[C@H]2CN1C(=O)c1ccccc1 | 0.918 | -3.64 (inactive) | 0.798 (inactive) | 0.587 (inactive) | 0.847 (inactive) | 0.907 | 1.06 | 0.256 | 0.0577 | -0.151
19 | COCCOC(=O)N1C(=O)[C@@]2(c3cc(C#Cc4ccc(OC)cc4)ccc31)[C@H](C(=O)N1CCCCCCC1)[C@H]1C(=O)O[C@H](c3ccccc3)[C@H](c3ccccc3)N1[C@@H]2c1ccc(OCCO)cc1 | 0.812 | -4.68 (inactive) | -1.97 (inactive) | 0.0857 (inactive) | -0.66 (inactive) | 1.67 | 1.82 | 1.12 | 1.06 | 2.15
20 | COCCOC(=O)N1C(=O)[C@@]2(c3ccccc31)[C@H](c1ccccc1OCCO)N1[C@H](c3ccccc3)[C@H](c3ccccc3)OC(=O)[C@H]1[C@@H]2C(=O)Nc1nc2ccccc2s1 | 0.212 | -3.78 (inactive) | -0.868 (inactive) | -0.0566 (inactive) | 2.86 (inactive) | 1.14 | 0.113 | 0.421 | 1.25 | 1.81
21 | COc1ccc(CCNC(=O)[C@@]2(Sc3ccc(C)cc3)CC(=O)N(C3CCCCC3)[C@@H]2c2ccc(CO)cc2I)cc1 | 0.843 | -2.23 (inactive) | -0.382 (inactive) | -0.168 (inactive) | 1.19 (inactive) | 0.422 | 0.0391 | 0.333 | 0.789 | 0.855
22 | CCCCCCC#C[Si](O[C@H](c1ccccc1)c1cn([C@H](CO)Cc2ccccc2)nn1)(C(C)C)C(C)C | -0.193 | -0.866 (inactive) | -0.235 (inactive) | -0.215 (inactive) | -0.0183 (inactive) | -0.463 | -0.128 | -1.01 | 0.211 | 0.537
23 | CN(C)C(=O)[C@]1(Cc2ccccc2CN=[N+]=[N-])N=C(c2ccc(OCCCO)cc2)O[C@@H]1c1ccccc1CN=[N+]=[N-] | 0.49 | -5.26 (inactive) | -0.611 (inactive) | 1.31 (inactive) | -0.394 (inactive) | 0.61 | 0.461 | 1.14 | 0.917 | 1.11
24 | COc1cc2c(cc1O)C(C1CC1)N(Cc1cc3c(cc1Br)OCO3)CC2 (stereo not given) | -0.481 | -5.73 (inactive) | -0.109 (inactive) | 0.245 (inactive) | 4.34 (inactive) | -0.735 | -0.179 | -0.151 | -0.416 | -1.09
25 | COCC(=C=CC[C@@H](O)c1ccccc1OCCO)C[C@@H](O)c1cc(Cl)cc(Cl)c1O | 0.539 | -1.54 (inactive) | 0.112 (inactive) | 15.6 (active) | 0.789 (inactive) | 0.394 | -0.0112 | 1.66 | 1.04 | 2.07
26 | C=CCC(OC(C)=O)[C@@H]1[C@@H](N(Cc2ccc(-c3cccc(C(F)(F)F)c3)o2)C(=O)c2ccc(-c3ccccc3)cc2)c2cc(OCCCO)ccc2N1C(=O)c1ccc(-c2ccccc2)cc1 (stereo not given in full) | -0.0065 | 0.42 (inactive) | 0.103 (inactive) | 0.0176 (inactive) | 0.262 (inactive) | 0.0998 | -0.0403 | -0.0662 | 0.0093 | 0.32
27 | [N-]=[N+]=NCc1ccccc1[C@@H]1OC(c2ccc(OCCCO)cc2)=N[C@]1(Cc1ccccc1N=[N+]=[N-])C(=O)N1CCOCC1 | 1.11 | -1.61 (inactive) | 0.103 (inactive) | 1.78 (inactive) | -0.514 (inactive) | 1.57 | 0.636 | 0.308 | 0.898 | -0.284
28 | CC(C)N1C(=O)[C@@]2(Cc3ccccc31)c1ccccc1C(=O)N(C1CCCCC1)[C@H]2c1ccc(CO)cc1 | 0.0034 | -0.8 (inactive) | -0.868 (inactive) | -0.141 (inactive) | 0.815 (inactive) | -0.169 | -0.0987 | -0.245 | 0.333 | 1.99
